For some of these results: Results with a measured potency or affinity are listed apart.

What all share (design): scale not given: direction of the effect not stated beside the values
The target of experiment [1] is Protein translocase subunit SecA (Escherichia coli (strain K12)) (UniProt P10408). Description: Assay to Identify E. coli SecA ATPase Inhibitors. Format: functional. The following applies: 30 µM.
In experiment [2] the target is T1, Ubiquitin-activating enzyme e1, putative (Leishmania donovani (strain BPK282A1)) (UniProt E9BSI1).
T1 sequence (whole entry): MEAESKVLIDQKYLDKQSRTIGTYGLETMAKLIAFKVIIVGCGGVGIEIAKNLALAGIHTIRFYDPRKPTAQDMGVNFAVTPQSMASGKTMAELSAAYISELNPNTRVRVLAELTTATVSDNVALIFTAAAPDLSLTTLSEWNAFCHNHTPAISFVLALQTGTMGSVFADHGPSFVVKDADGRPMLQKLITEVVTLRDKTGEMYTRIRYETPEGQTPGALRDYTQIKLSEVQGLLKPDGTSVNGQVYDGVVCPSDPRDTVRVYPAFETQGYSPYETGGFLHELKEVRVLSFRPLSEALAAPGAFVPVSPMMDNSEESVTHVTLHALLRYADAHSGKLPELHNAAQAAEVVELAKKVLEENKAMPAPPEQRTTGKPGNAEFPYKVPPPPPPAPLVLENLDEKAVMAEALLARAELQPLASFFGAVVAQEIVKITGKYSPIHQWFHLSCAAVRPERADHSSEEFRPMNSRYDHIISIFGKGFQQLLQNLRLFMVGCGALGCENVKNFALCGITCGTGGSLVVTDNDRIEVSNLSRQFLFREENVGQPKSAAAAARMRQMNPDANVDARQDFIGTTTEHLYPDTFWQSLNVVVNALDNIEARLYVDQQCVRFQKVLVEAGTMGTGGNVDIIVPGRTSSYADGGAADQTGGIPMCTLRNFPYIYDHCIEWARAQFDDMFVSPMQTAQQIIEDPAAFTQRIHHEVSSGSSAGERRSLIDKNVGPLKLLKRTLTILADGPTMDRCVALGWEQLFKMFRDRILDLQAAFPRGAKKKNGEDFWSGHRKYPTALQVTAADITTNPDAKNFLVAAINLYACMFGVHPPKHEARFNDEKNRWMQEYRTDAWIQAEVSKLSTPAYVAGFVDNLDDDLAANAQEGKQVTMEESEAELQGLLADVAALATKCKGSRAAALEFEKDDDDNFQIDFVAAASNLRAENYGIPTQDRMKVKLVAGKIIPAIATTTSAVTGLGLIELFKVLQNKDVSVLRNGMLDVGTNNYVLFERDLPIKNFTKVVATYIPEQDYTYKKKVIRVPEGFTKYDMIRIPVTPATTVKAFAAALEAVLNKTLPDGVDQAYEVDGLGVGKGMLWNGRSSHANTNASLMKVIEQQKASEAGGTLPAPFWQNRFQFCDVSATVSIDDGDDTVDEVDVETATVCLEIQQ
Description: Leishmania donovani Ubiquitin Activating Enzyme (LdE1). Format: functional. To be noted: 30 µM.

Experiment [3] has as its target AMP-activated protein kinase, AMPK (Homo sapiens) (UniProt P54646+O43741+P54619+Q9UGJ0+Q9Y478+Q13131+Q9UGI9). Description: AMP-dependent Kinase enzyme assay. An in vitro enzyme assay that detects ADP turnover that is directly proportional to AMPK activity. This uses naive AMPK that is activated during the assay with MK-8722. To be noted: 30 µM. Format: functional.

Experiment [4] has as its target Sialic acid-binding Ig-like lectin 9 (Homo sapiens) (UniProt Q9Y336). The experiment in a line: Hs-Siglec9 ALPHAscreen SOP 20170721. The following applies: 10 µM. Background: Alpha assays give light when donor and acceptor beads are brought close together.
A further experiment has as its system Trypanosoma cruzi. Description: Trypanosoma cruzi phosphomannomutase and mannose-1-phosphate guanylyltransferase assay. The experiment is classed as functional. The following applies: 10 µM.
Experiment [5] concerns the target T2, Arginase-2, mitochondrial (Homo sapiens) (UniProt P78540).
T2 sequence (whole entry): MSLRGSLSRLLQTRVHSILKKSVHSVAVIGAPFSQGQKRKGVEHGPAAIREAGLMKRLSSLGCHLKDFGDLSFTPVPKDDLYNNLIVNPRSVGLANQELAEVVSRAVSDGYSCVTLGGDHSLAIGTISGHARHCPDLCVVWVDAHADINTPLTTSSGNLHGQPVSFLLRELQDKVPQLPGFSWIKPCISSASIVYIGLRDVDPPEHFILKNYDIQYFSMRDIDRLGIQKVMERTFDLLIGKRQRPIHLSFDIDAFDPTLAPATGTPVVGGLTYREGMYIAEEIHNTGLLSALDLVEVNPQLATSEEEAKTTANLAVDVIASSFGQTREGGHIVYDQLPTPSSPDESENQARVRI
The experiment in a line: in vitro enzyme assay to detect the production of urea directly proportional to the activity of Arginase II. Note: in the data most compounds retested in dose-response had high values. Format: functional. To be noted: 33.3 µM.

In experiment [6] the target is T3, Proteasome subunit beta (Trypanosoma cruzi) (UniProt O96673).
T3 sequence (whole entry): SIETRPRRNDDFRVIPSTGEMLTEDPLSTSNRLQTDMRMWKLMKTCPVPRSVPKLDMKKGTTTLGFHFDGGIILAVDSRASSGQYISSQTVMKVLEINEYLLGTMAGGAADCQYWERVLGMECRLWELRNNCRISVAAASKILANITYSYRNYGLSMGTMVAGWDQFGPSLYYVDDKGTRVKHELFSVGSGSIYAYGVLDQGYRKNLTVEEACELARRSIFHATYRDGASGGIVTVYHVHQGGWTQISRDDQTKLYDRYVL
Description: Trypanosoma cruzi proteasome chymotrypsin-like activity (TcProtChymo) assay. Note: in the data most compounds retested in dose-response had high values. The experiment is classed as functional. To be noted: 9.37 µM.

Another experiment is filed under the species Homo sapiens. Description: To identify inhibition of the IFN signalling (Jak-Stat) pathway via expression of an eGFP reporter gene under the control of an IFN-stimulated response element (ISRE) containing MxA promoter. The experiment is classed as functional. The following applies: 30 µM. Background: A reporter such as luciferase makes a cellular process visible.

Experiment [7] concerns the target T4, Tyrosyl-tRNA synthetase, putative (Trypanosoma cruzi (strain CL Brener)) (UniProt Q4DSP6).
T4 sequence (whole entry): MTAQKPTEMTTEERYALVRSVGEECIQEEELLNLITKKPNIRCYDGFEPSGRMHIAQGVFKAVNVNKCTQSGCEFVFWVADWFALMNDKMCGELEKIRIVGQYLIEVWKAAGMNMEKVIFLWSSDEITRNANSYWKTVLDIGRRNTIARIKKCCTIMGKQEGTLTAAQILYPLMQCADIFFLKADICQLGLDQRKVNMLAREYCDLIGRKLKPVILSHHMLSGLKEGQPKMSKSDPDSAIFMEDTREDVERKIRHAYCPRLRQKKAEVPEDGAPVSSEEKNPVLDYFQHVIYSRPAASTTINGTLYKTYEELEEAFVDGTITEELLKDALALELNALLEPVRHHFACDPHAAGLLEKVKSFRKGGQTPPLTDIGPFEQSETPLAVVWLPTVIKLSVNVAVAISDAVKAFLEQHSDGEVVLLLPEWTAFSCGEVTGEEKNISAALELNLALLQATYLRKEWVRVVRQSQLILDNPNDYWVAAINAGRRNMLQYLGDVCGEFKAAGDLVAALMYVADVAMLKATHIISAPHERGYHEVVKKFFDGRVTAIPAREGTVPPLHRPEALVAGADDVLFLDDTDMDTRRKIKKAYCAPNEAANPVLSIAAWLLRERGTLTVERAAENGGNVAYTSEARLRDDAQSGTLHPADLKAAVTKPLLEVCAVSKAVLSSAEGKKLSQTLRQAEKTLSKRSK
Description: Trypanosoma cruzi tyrosyl tRNA synthetase (TcYRS) _High Tyrosine SOP. Note: in the data most compounds retested in dose-response had high values. Format: functional. The following applies: 30 µM.

Experiment [8] concerns the target T4, Tyrosyl-tRNA synthetase, putative (Trypanosoma cruzi (strain CL Brener)). Description: Trypanosoma cruzi tyrosyl tRNA synthetase (TcYRS) SOP. The experiment is classed as functional. To be noted: 30 µM.
Experiment [9] concerns the target Chromo domain-containing protein 1 (Saccharomyces cerevisiae (strain ATCC 204508 / S288c) (Baker's yeast)) (UniProt P32657). Description: ScCHD-1 Enzyme Inhibition Assay. Note: in the data most compounds retested in dose-response had high values. The following applies: 30 µM. The experiment is classed as functional.

Chromo domain-containing protein 1 (Saccharomyces cerevisiae (strain ATCC 204508 / S288c) (Baker's yeast)), sequence (P32657 whole entry, the tested form may be a part): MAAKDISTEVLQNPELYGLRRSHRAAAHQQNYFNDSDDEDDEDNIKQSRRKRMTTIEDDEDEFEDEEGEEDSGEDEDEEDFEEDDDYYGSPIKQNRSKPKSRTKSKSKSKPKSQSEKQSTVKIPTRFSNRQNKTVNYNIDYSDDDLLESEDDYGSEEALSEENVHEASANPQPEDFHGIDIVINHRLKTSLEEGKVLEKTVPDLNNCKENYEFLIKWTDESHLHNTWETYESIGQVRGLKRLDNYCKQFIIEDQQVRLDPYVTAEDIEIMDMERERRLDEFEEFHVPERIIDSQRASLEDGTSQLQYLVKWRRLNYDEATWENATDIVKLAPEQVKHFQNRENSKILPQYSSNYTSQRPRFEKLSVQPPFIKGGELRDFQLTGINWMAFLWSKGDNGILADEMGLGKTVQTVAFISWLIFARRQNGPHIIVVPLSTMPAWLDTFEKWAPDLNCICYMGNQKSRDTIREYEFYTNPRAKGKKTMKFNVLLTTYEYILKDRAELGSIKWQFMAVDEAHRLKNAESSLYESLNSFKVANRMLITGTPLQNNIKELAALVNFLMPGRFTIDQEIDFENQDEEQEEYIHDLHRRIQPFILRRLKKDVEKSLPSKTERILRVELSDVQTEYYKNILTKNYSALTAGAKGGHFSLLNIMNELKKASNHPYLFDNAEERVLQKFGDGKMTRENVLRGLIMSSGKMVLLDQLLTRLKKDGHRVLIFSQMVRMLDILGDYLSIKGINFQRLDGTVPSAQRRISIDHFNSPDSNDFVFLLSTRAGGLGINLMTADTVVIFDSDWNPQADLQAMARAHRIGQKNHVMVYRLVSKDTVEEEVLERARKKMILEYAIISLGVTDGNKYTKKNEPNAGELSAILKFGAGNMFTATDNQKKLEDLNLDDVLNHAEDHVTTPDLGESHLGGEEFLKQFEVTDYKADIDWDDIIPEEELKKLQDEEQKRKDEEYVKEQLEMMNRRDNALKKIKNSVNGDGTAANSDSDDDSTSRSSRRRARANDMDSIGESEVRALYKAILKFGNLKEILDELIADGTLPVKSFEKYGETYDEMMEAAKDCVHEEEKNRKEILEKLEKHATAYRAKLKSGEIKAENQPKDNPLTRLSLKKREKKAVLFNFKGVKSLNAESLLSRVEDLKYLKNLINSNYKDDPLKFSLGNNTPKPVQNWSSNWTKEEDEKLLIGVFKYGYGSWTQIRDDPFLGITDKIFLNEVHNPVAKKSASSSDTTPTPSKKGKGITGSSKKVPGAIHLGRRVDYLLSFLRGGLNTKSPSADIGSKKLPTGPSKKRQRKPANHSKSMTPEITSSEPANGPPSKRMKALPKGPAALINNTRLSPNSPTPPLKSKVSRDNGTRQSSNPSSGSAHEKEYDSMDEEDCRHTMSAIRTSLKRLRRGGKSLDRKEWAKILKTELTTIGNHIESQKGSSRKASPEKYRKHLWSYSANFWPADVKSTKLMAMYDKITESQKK
Sialic acid-binding Ig-like lectin 9 (Homo sapiens), sequence (Q9Y336 whole entry): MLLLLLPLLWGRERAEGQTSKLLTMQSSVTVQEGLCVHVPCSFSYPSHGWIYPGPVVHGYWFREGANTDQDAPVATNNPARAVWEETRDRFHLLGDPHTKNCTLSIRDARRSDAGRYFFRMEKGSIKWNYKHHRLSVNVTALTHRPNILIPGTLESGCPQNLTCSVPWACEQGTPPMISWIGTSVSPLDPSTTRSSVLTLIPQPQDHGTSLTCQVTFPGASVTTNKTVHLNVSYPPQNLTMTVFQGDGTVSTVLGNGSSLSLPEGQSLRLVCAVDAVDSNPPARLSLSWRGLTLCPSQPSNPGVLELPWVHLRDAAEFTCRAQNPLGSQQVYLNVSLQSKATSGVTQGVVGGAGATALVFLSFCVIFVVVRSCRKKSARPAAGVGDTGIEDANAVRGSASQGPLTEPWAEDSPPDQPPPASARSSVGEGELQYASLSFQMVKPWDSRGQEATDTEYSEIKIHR
Protein translocase subunit SecA (Escherichia coli (strain K12)), sequence (P10408 whole entry): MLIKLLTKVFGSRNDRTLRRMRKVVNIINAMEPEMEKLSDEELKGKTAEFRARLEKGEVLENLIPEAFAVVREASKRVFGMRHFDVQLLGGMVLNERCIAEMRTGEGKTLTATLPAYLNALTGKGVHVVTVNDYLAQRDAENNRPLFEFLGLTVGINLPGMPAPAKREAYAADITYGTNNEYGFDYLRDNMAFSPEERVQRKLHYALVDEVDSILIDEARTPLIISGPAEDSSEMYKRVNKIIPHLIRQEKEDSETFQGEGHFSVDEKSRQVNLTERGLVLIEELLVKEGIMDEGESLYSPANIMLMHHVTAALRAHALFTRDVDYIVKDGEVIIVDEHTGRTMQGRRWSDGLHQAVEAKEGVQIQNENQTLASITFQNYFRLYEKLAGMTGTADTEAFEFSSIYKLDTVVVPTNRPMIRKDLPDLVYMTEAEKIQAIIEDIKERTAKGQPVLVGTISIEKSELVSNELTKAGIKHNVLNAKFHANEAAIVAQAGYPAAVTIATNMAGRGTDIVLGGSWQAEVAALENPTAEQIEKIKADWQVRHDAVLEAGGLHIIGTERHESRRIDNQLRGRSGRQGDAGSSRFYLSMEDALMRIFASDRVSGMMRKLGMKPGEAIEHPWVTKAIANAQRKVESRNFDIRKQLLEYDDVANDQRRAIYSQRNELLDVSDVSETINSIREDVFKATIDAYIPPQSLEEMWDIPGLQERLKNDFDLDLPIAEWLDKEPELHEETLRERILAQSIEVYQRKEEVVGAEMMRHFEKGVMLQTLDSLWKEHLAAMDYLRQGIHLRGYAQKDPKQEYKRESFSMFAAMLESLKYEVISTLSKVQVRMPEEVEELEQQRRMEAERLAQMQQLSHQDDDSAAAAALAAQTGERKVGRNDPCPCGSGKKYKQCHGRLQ

`CC(C)c1noc(CN(Cc2ccccc2F)C2CC2)n1`: the Percent Effect in experiment [1] is -1.22%; in experiment [2] it was 15.6%; in experiment [3], -0.613%; in experiment [4], 8.23%; in the experiment with Trypanosoma cruzi, 3.64%; in [5] it was -75.9%. The Percent Effect in [6] is 22.5%; in the experiment listed under Homo sapiens, 10.9%; in experiment [7], 7.53%; in [8], 18.5%; in experiment [9], -1.83%.

With `CC(=O)N(Cc1ncc(C)o1)C1CCN(Cc2cccc(C#N)c2)C1` (stereo not drawn), the Percent Effect in experiment [1] is -5.59%; in [2] it was 5.41%; in experiment [3], -3.95%; in [4], 9.41%; in the experiment with Trypanosoma cruzi it was -2.44%; in [5], -1.74%. Moreover, the Percent Effect in [6] was 5.24%; in the experiment listed under Homo sapiens it was 5.84%; in experiment [7] it was 0%; in [8], 1.24%; in experiment [9], -0.172%.

For `Cc1noc(C(C)N2CCN(CC(=O)N3CCOCC3)CC2)n1` (stereo not drawn), the Percent Effect is -5.15% in experiment [1]; 10.5% in [2]; -3.04% in experiment [3]; -5.34% in experiment [4]; 5.55% in the experiment on Trypanosoma cruzi; -4.73% in [5]. For the same compound, the Percent Effect in [6] is -3.93%; in the experiment listed under Homo sapiens, -8.61%; in [7] it was 2.13%; in experiment [8], 10.4%; in experiment [9] it was -15.2%.

On to `CN(C)CC1CN(C(=O)NCc2ccccc2)Cc2nccn2C1` (stereo not drawn), for which the Percent Effect is -2.59% in experiment [1]; 13.7% in experiment [2]; -1.1% in [3]; 4.01% in experiment [4]; -1.59% in the experiment on Trypanosoma cruzi; -3.19% in experiment [5]. The Percent Effect in experiment [6] was found to be 5.39%; in the experiment listed under Homo sapiens it was 3.73%; in [7], 3.12%; in [8], 6.17%; in [9] it was 1.81%.

Consider `Cn1ccnc1CN1CCN(c2ccc(C#N)cc2F)CC1`, for which the Percent Effect in [1] is -4.37%; in [2], 21.6%; in [3] it was -10.5%; in experiment [4], 15.7%; in the experiment on Trypanosoma cruzi, 3.44%; in experiment [5] it was 4.25%. Moreover, the Percent Effect in [6] was 11.1%; in the experiment filed under Homo sapiens it was 17.8%; in experiment [7], 6.93%; in experiment [8], 23.2%; in [9] it was -6.24%.

Take `CC(c1nc(C2CC2)no1)N1CCN(c2ccc(C#N)cn2)CC1` (stereo not drawn): the Percent Effect in experiment [1] is 0.926%; in experiment [2] it was 2.63%; in [3], 8.14%; in experiment [4], 5.94%; in the experiment on Trypanosoma cruzi, -4.58%; in experiment [5] it was -4.73%. The Percent Effect in experiment [6] was 13.7%; in the experiment listed under Homo sapiens it was 10.8%; in experiment [7], 2.13%; in [8], 7.79%; in experiment [9], -2.39%.

For the compound `O=C(CCc1cccnc1)N(Cc1ccsc1)CC1CCCO1` (stereo not drawn), the Percent Effect in [1] is -1.63%; in [2] it was -2.7%; in experiment [3], -0.366%; in [4], -2.41%; with Trypanosoma cruzi it was 1.93%; in experiment [5], 1.91%. Besides, the Percent Effect in [6] was 10.3%; in the experiment filed under Homo sapiens, -6.2%; in experiment [7], 1.59%; in experiment [8] it was 7.32%; in experiment [9], -3.52%.

For the compound `O=C(CCc1ccccc1)N1CCC(N2CCNC2=O)CC1`, the Percent Effect in experiment [1] was -4.14%; in experiment [2], 7.79%; in [3], 3.48%; in experiment [4], -3.35%; in the experiment on Trypanosoma cruzi it was -4.6%; in experiment [5], 1.47%. The Percent Effect in [6] was 6.06%; in the experiment filed under Homo sapiens it was 15.5%; in experiment [7], 3.81%; in experiment [8] it was 14.1%; in [9], -13.9%.

Source of the values: ChEMBL document CHEMBL3988442, “University of Dundee, Small-Polar-MMV Screening Library” (2021).
